VACV Venus inh – qHTS for Stage-Specific Inhibitors of Vaccinia Orthopoxvirus: Venus Reporter Primary qHTS. Vaccinia virus Venus reporter expression, fluorescence. Potency, µM (highest dose often 36.5 µM), without a hit: at the top dose activity change, negative = inhibition, most hits filed as inhibitors. 0.46% of 330,000 active; calls by dose curve; tested in A549 cells; note: % is set by controls: 0 for no effect and ±100 for the full control effect; nearly all actives have a fitted effect of over 30% in size
VACV mCherry inh – qHTS for Stage-Specific Inhibitors of Vaccinia Orthopoxvirus: mCherry Reporter Primary qHTS. Vaccinia virus mCherry reporter infection, fluorescence. 0.63% of 310,000 active. Potency, µM (series often up to 36.5 µM), for the others: at the highest dose activity change, negative = inhibition, hits mostly inhibitors; calls by dose curve; tested in A549 cells; note: % is set by controls: 0 for no effect and ±100 for the full control effect; nearly all actives have a fitted effect of over 35% in size
LASV entry inh – qHTS for Inhibitors of binding or entry into cells for Lassa Virus | Potency, µM (top dose mostly 37.9 µM), for inactives: at the top dose activity change, negative = inhibition, hits mostly inhibitors | Lassa virus pseudotype entry inhibition, cell reporter | 1.2% of 300,000 active; calls by dose curve; tested in HEK293 cells; note: % is set by controls: 0 for no effect and ±100 for the full control effect; nearly all actives have a fitted effect of over 50% in size
Marburg entry inh – qHTS for inhibitors of binding or entry into cells for Marburg Virus; Marburg virus pseudotyped entry inhibition, cell reporter; Potency, µM (titrated, usually from 37.8 µM), without a hit: at the top dose activity change, negative = inhibition, hits mostly inhibitors; 1.8% of 300,000 active; AID 540276, 2011; calls by dose curve; tested in HEK293 cells; note: % is set by controls: 0 for no effect and ±100 for the full control effect
HCV inhibitor – qHTS Assay for Inhibitors of Hepatitis C Virus (HCV). Potency, µM (series often up to 41.8 µM), inactives show top-dose activity change, negative = inhibition, hits mostly inhibitors. 3.4% of 340,000 active. AID 651820, 2012. Huh7.5.1 HCVcc-Cre infection, luciferase reporter, 44 h; note: % is set by controls: 0 for no effect and ±100 for the full control effect
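Antiviral activity was scored by luciferase reporter output from cells infected with HCVcc-Cre (~0.5 moi) in presence of compound, 44 h infection period, cells seeded 1,000/well 4 h prior.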
HCV inh confirm – qHTS Assay for Inhibitors of Hepatitis C Virus (HCV): Confirmation Assay for Cherry-picked Compounds. shares compounds with HCV inhibitor. 78% of 640 active. HCVcc-Cre infectious virus cell assay, luciferase, inhibition. Potency, µM (doses to about 41.8 µM), for the others: at the top dose activity, negative = inhibition, actives largely listed as inhibitors; note: nearly all actives have a fitted effect of over 80% in size
HCV host tox – qHTS Assay for Inhibitors of Hepatitis C Virus (HCV): Cytotoxicity Counterscreen for Cherry-picked Compounds | shares compounds with HCV inhibitor | HCV host cell line cytotoxicity counterscreen | Potency, µM (series often up to 41.8 µM), for the others: at the highest dose activity change, negative = cytotoxicity, hits mostly inhibitors | 22% of 640 active;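 note: 44 h compound exposure; % is set by controls: 0 for no effect and ±100 for the full control effect; nearly all actives have a fitted effect of over 55% in size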
The depositor's hits bear a star; [ ] = remark or other dose. Rows were chosen to be rich in hits. Some 4.6% of all compounds tested hit in one or more screens of this group. Unless noted, calls come from the whole dose curve; as a rule, active = well fitted curve in the direction sought with a large enough effect; inconclusive = small, poorly fitted or top-dose-only effect, or another doubt; inactive = no such curve, though single readings can be large; an effect the other way counts as inactive or inconclusive. Potency is the fitted concentration of half-maximal effect.

What do the screens show for `CCOCCCn1c(=N)c(C(N)=S)cc2c(=O)n3cccc(C)c3nc21`?
LASV entry inh: -25%; Marburg entry inh: -12%; HCV inhibitor: inconclusive; HCV inh confirm: 20µM*; HCV host tox: -98%

How did c1cc2c(cc1C1CCCCC1)c1c3n2CCCNC3CCC1 (configuration not stated) do in these assays?
VACV Venus inh: inconclusive; VACV mCherry inh: 1%[1.46 µM]; LASV entry inh: inconclusive; Marburg entry inh: inconclusive; HCV inhibitor: 3.5µM*; HCV inh confirm: 28µM*; HCV host tox: 31µM*

What do the screens show for `CSc1ccccc1C(=O)NCc1nc(-c2cccc(NC(=O)c3ccoc3C)c2)oc1C`?
VACV Venus inh: -29%; VACV mCherry inh: inconclusive

Results for O=C(NC(Nc1nc2ccc([N+](=O)[O-])cc2s1)(C(F)(F)F)C(F)(F)F)c1cccnc1 ?
LASV entry inh: inconclusive; Marburg entry inh: inconclusive; HCV inhibitor: 4.5µM*; HCV inh confirm: 2.5µM*; HCV host tox: 7µM*

Results for O=C1c2ccccc2C(=O)c2c(Nc3ccc(CCO)cc3)ccc(O)c21 ?
VACV Venus inh: -17%; VACV mCherry inh: -12%; Marburg entry inh: 5%; HCV inhibitor: inconclusive

Results for CCN(CC(=O)Nc1ccc([N+](=O)[O-])cc1OC)c1ccccc1 ?
VACV Venus inh: 4%; VACV mCherry inh: -8%; LASV entry inh: inconclusive; Marburg entry inh: inconclusive; HCV inhibitor: 3.2µM*; HCV inh confirm: 14µM*; HCV host tox: -15%

Results for COC(=O)c1nn2c(C(F)(F)F)cc(-c3ccc(Br)o3)nc2c1Br ?
LASV entry inh: -28%; Marburg entry inh: -5%; HCV inhibitor: 5.6µM*; HCV inh confirm: inconclusive; HCV host tox: -19%

How did Oc1ccc(C[C@H]2CNC(=S)N2CC2CCCN2C[C@H](Cc2ccc(O)cc2)N2C[C@H](Cc3ccccc3)N(CC3CCCCC3)C2=S)cc1 (some centres not stated) do in these assays?
VACV Venus inh: inconclusive; VACV mCherry inh: -30%; HCV inhibitor: 2.5µM*; HCV inh confirm: 8.9µM*; HCV host tox: -19%

Results for COc1ccccc1Nc1nc2nonc2nc1N1CCCCC1C (configuration not stated) ?
LASV entry inh: 15%; Marburg entry inh: 24%; HCV inhibitor: inconclusive; HCV inh confirm: inconclusive; HCV host tox: 37%

What do the screens show for `COc1cc(=O)n2c(c1C(=O)NCc1ccsc1)CCN(Cc1nc3ccccc3[nH]1)CC2`?
VACV Venus inh: -15%; VACV mCherry inh: -9%

What do the screens show for `CC(Nc1cc(N2CCNCC2)ccc1[N+](=O)[O-])c1ccccc1` (configuration not stated)?
VACV Venus inh: inconclusive; VACV mCherry inh: 14µM*; LASV entry inh: -4%; Marburg entry inh: inconclusive; HCV inhibitor: 3.5µM*; HCV inh confirm: inconclusive; HCV host tox: 55%

How did CN1CCN(CC#CCn2c3ccccc3c3ccccc32)CC1 do in these assays?
VACV Venus inh: -30%; VACV mCherry inh: inconclusive; LASV entry inh: inconclusive; Marburg entry inh: inconclusive; HCV inhibitor: 4µM*; HCV inh confirm: 7µM*; HCV host tox: 13%

Results for Cc1ccc2nc(-c3ccc(N=Nc4cc(S(=O)(=O)O)c5ccccc5c4O)cc3)sc2c1S(=O)(=O)O ?
VACV Venus inh: 98%; VACV mCherry inh: 40%

How did CC1Cc2ccccc2N1C(=O)CSc1nc2cc3c(cc2cc1C#N)OCO3 (configuration not stated) do in these assays?
VACV Venus inh: 4%; VACV mCherry inh: -9%; LASV entry inh: -11%; Marburg entry inh: 7%; HCV inhibitor: inconclusive

What do the screens show for `COc1ccc(C2CC(=O)C3=C(C2)Nc2ncnn2C3c2ccccc2C)c(OC)c1` (configuration not stated)?
LASV entry inh: -8%; Marburg entry inh: inconclusive; HCV inhibitor: 3.5µM*; HCV inh confirm: 7µM*; HCV host tox: 22%

Results for Cc1nc(N)nc(N)c1CCCc1ccc(Cl)c(Cl)c1 ?
VACV Venus inh: -71%; VACV mCherry inh: -58%; LASV entry inh: inconclusive; Marburg entry inh: inconclusive; HCV inhibitor: 4µM*; HCV inh confirm: 7µM*; HCV host tox: inconclusive

What do the screens show for `Cc1cc(OCC(=O)Nc2ccc(CN3CCOCC3)cc2)c2c(C)cc(=O)oc2c1`?
HCV inhibitor: -5%

What do the screens show for `O=c1oc(C2(O)CCCCC2)cc2ccccc12`?
VACV Venus inh: -13%; VACV mCherry inh: 5%; HCV inhibitor: -85%

What do the screens show for `COc1ccccc1NC(=O)C(C)OC(=O)c1cc2ccccc2[nH]1` (configuration not stated)?
HCV inhibitor: inconclusive; HCV inh confirm: 7.9µM*; HCV host tox: 18µM*

How did COc1cc2ccccc2cc1C(=O)Nc1ccccc1N1CCCC1 do in these assays?
VACV Venus inh: -6%; VACV mCherry inh: -27%; LASV entry inh: 5%; Marburg entry inh: inconclusive; HCV inhibitor: inconclusive; HCV inh confirm: 14µM*; HCV host tox: -84%

How did O=C(C[N+]1(CCc2ccccc2)CCOCC1)c1ccccc1 do in these assays?
VACV Venus inh: -8%; VACV mCherry inh: -21%

Results for CCn1c(=O)c(C(=O)Nc2ccc(C(C)=O)cc2)nc2ccccc21 ?
VACV Venus inh: 7%; VACV mCherry inh: -1%; LASV entry inh: 23%[46.1 µM]; Marburg entry inh: 19%[46.1 µM]

Results for O=C(NN=C1c2ccccc2-c2ccccc21)c1ccccc1 ?
Marburg entry inh: 0%; HCV inhibitor: inconclusive

How did O=C1OCCN1C(=O)[C@H]1[C@H](c2ccc([N+](=O)[O-])cc2)C(c2ccc(F)cc2)=NN1c1ccccc1 do in these assays?
VACV Venus inh: inconclusive; VACV mCherry inh: -28%; HCV inhibitor: inconclusive

Source: PubChem
